According to the supplement of paper PMC12636033:
± gives the standard deviation of the averaged measurements. In all, about 33,000 sequences were measured (“E-score (rank enrichment, -0.5 to 0.5)”: median about -0.0043, highest 2% from about 0.24 on). Many of the other results were omitted from the sample, so the highest values are more common in it than they were.

What follows are sequences tested on 2Sp-muMax20 (muMax20 with two 2,6-bis(methyl)pyridine Cys staples) (assay: PBM 8-mer E-score (E-score (rank enrichment, -0.5 to 0.5)); higher = stronger preferential binding).
Method: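 Protein binding microarray (universal PBM chip covering all 10-mers in fixed probe flanks) with chemically synthesized human Max(13-93) bHLH-LZ analogs (not full-length Max) bearing noncanonical residues (hArg, Tha, Aib, Nle at 65) and aromatic Cys staples. Read-out per 8-mer (and its reverse complement): E-score (rank-based enrichment, -0.5 to 0.5) and Z-score of median probe intensity.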

Sequence | PBM 8-mer E-score
ATCCAAGA | -0.0976 ± 0.054
CATGCACG | 0.0888 ± 0.024
AATCGATA | 0.122 ± 0.028
AGACATAT | 0.249 ± 0.0045
GGGATCGA | 0.0419 ± 0.04
CACGATAA | 0.0394 ± 0.0045
GAAAATTA | 0.291 ± 0.063
CCCGGCGC | -0.17 ± 0.023
CTGTCATA | 0.179 ± 0.043
CGGTTCGA | -0.0332 ± 0.043
AAGACCCA | 0.0969 ± 0.13
AGGTTTAC | -0.222 ± 0.071
CTATTCAG | 0.00673 ± 0.056
CGACGAGA | -0.147 ± 0.078
CTAAATAA | 0.126 ± 0.07
AGTAGGGA | 0.0183 ± 0.02
CATATAGG | 0.145 ± 0.0097
AATTGATG | 0.25 ± 0.021
ACGTGTCT | 0.26 ± 0.046
ACTTTCCG | 0.00749 ± 0.064
ATAATCTA | 0.141 ± 0.07
ACACATGA | 0.0699 ± 0.082
ATGCGTAA | 0.238 ± 0.025
CCGAAGCC | -0.258 ± 0.035
TAAATTGA | 0.123 ± 0.068

Sequence | PBM 8-mer E-score
CAAATGTG | 0.0759 ± 0.025
AGCTTTTA | 0.0891 ± 0.031
CTATATCA | 0.24 ± 0.0079
AGCGCAAT | -0.0106 ± 0.054
CCTACACG | -0.0918 ± 0.0064
ATGTGTTA | 0.197 ± 0.14
CCCCGCCG | 0.131 ± 0.011
ATAGCATG | 0.258 ± 0.037
ATGGCATC | 0.193 ± 0.081
AGATATAG | 0.174 ± 0.0033
GCTTTTTA | 0.303 ± 0.013
CCCAACCC | 0.204 ± 0.019
AGATGTAT | 0.167 ± 0.023
ATATATAC | 0.252 ± 0.015
GGAGGGAA | -0.0234 ± 0.062
ACGTGGCA | 0.217 ± 0.094
GCAACGGA | 0.0572 ± 0.11
CTTTCGGA | -0.125 ± 0.009
CCAAGCAC | 0.235 ± 0.038
CAGCGGGG | -0.157 ± 0.043
ATAACACC | 0.0871 ± 0.057
ACCACGTC | -0.0398 ± 0.011
CTAAATAC | 0.249 ± 0.037
ACCTAAGT | -0.0381 ± 0.043
AACGTGAC | 0.147 ± 0.045

Sequence | PBM 8-mer E-score
TAGAATGA | 0.207 ± 0.064
AGGGCGGG | 0.311 ± 0.011
AACGTGGG | 0.1 ± 0.047
CCACGTGA | 0.358 ± 0.053
AATGTAAT | 0.189 ± 0.0034
GCTATACA | 0.148 ± 0.0048
ACATGTCT | 0.251 ± 0.006
AATATAAC | 0.203 ± 0.11
CCACGTAG | -0.11 ± 0.053
AAGTGGGG | 0.1713 ± 0.001
CTTGTACA | 0.192 ± 0.026
AAAATATG | 0.114 ± 0.021
ACACGTAT | 0.178 ± 0.052
AGAGCACG | 0.134 ± 0.077
ACTCCCCC | -0.187 ± 0.021
ACATCACT | 0.176 ± 0.046
ACCTCTCT | -0.0431 ± 0.11
CGAATGCG | 0.0188 ± 0.013
AACAATTG | 0.0804 ± 0.12
GCACCTAC | -0.194 ± 0.0063
CAATGTGA | 0.146 ± 0.013
AGTAACAT | 0.294 ± 0.018
CTTTAAAC | 0.0827 ± 0.097
CATTTATA | 0.141 ± 0.023
ACGCGAAT | 0.0678 ± 0.068

Sequence | PBM 8-mer E-score
GTATATAC | 0.0149 ± 0.075
CAAACATG | 0.157 ± 0.079
ACCACATA | 0.0521 ± 0.076
ATATCTCC | 0.197 ± 0.016
GACTATAA | 0.0335 ± 0.072
ATACTAAC | 0.245 ± 0.041
GTACCCGA | -0.187 ± 0.12
ACCCCAGA | 0.102 ± 0.066
GAATGCTA | -0.14 ± 0.023
ACCACATG | 0.318 ± 0.0037
ATATTAAG | 0.16 ± 0.025
AGGTATCA | 0.238 ± 0.043
ATATGGGA | 0.136 ± 0.11
ATGGGGTG | 0.175 ± 0.018
ATAGCCGA | -0.00055 ± 0.0078
CTCAACTC | 0.0172 ± 0.017
CATTCAAG | -0.108 ± 0.079
CTAATCTA | 0.0847 ± 0.035
CGCCTCCC | 0.00831 ± 0.026
CTCGCGAC | 0.0452 ± 0.004
CTATGTGC | 0.13 ± 0.017
CAGAGGCC | -0.0446 ± 0.062
AGGGGTTA | 0.124 ± 0.052
GTCGCGAC | 0.314 ± 0.014
AGTAATTA | 0.256 ± 0.051

Sequence | PBM 8-mer E-score
AATGTATA | 0.269 ± 0.048
ATTTGAAG | 0.0351 ± 0.054
GATTGGGC | -0.0399 ± 0.037
AGGTCTAG | 0.0236 ± 0.096
CACACGCA | 0.0795 ± 0.072
CATAATTA | 0.253 ± 0.034
ATATAGTA | 0.231 ± 0.019
GGTATCTA | -0.00749 ± 0.008
ATTTAATG | 0.122 ± 0.031
CCCGTGAC | -0.0332 ± 0.029
AACATGCT | 0.126 ± 0.0074
TCTTCGCA | 0.0987 ± 0.026
GGTGGGTA | 0.249 ± 0.035
AAAATAGA | 0.242 ± 0.0042
ATTTGGGA | 0.173 ± 0.068
AGAGCCCG | -0.276 ± 0.012
CGGCCAGC | -0.103 ± 0.0057
AAATAGAC | 0.257 ± 0.0069
TGAATCAA | 0.1418 ± 0.00071
CAAAACCA | 0.218 ± 0.056
AATTCCCA | 0.23782 ± 0.00023
AACCATTA | 0.293 ± 0.0072
CAATTGGC | 0.244 ± 0.016
CTATCTTC | 0.0745 ± 0.024
CACATATC | 0.223 ± 0.019

Sequence | PBM 8-mer E-score
ATAGCATA | 0.204 ± 0.038
ATTAATAC | 0.256 ± 0.1
ACCCTCCC | 0.26 ± 0.043
AAAATTAT | 0.252 ± 0.027
GTTAATCA | 0.198 ± 0.048
CCCCTGCG | -0.168 ± 0.0048
AAAAGCGA | 0.147 ± 0.046
GAAGTGTA | -0.0146 ± 0.06
ACTTTATG | 0.281 ± 0.065
CCCTATCC | -0.0867 ± 0.098
AGATTGGC | -0.253 ± 0.0034
CGAATCAA | 0.241 ± 0.054
AACATAGG | 0.0986 ± 0.084
AGTAGGGC | 0.0658 ± 0.099
ACTGTGGC | -0.025 ± 0.13
ACTATGAC | 0.0953 ± 0.0015
AAATGTTA | 0.156 ± 0.028
AGTGGTAA | 0.0408 ± 0.025
GTAGAGAA | -0.00059 ± 0.14
ACACTTTG | 0.0709 ± 0.076
ACGAACTC | -0.159 ± 0.021
AGATGTGG | 0.0241 ± 0.00082
CCGCTGGA | -0.157 ± 0.04
ACCCACGA | -0.0222 ± 0.03
ACATACGC | 0.0353 ± 0.028

Sequence | PBM 8-mer E-score
CATATTGC | 0.164 ± 0.033
AAATATAA | 0.255 ± 0.03
GAAAGTAA | 0.0437 ± 0.0096
TACTGCTA | 0.126 ± 0.038
ACACCGCT | -0.116 ± 0.068
GACGAGCA | 0.0874 ± 0.014
GAAGCGCC | -0.146 ± 0.03
CACCCCAC | 0.265 ± 0.007
ACGTGAAC | 0.0294 ± 0.091
ATCTACTA | 0.263 ± 0.086
CCACGCGG | 0.448 ± 0.016
TGACTACA | 0.0909 ± 0.018
GTTCCTCA | -0.0919 ± 0.021
ATGCATCG | 0.0497 ± 0.074
CAGAGGTC | -0.182 ± 0.051
ATCCTCTA | -0.0199 ± 0.026
GCGCACTA | 0.0235 ± 0.033
AATATTTC | 0.0962 ± 0.04
AACGCGGC | -0.0876 ± 0.028
CGGAATGA | -0.155 ± 0.06
ACATAAGT | 0.132 ± 0.017
GACGCGGC | -0.08 ± 0.03
